High-throughput results as filed in PubChem BioAssay.
An excerpt weighted towards active compounds, which were near 18% of everything screened.
TDP1 cell CPT: growth inhibition of DT40 Tdp1-/-;hTDP1 cells with camptothecin (screen for TDP1 inhibitors); chicken DT40 Tdp1-/-;hTDP1 cells + 20 nM CPT, ATP luminescence, 48 h; actives 12% (n = 420,000); Potency, µM (top dose mostly 46.2 µM), hits mostly inhibitors; also: nearly all actives have a fitted effect of over 55% in size
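Cell growth measured by CellTiter-Glo luminescence after a minimum 48 h, 37 C compound exposure with 20 nM CPT in Tdp1-knockout DT40 cells stably expressing hTDP1, seeded 400/well; qHTS titration format.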
TGFb inhibitor: blocks TGF-b signaling. HepG2 CAGA-GFP TGF-b/SMAD3 reporter, GFP fluorescence, 18 h; TGF-beta stimulated, 500 pg/mL final. actives 1.2% (n = 410,000). Potency, µM (titrated, usually from 46.1 µM), hits mostly inhibitors; also: nearly all actives have a fitted effect of over 65% in size
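HEPG2 CAGA-GFP cells (1000/well, DMEM with 1% FBS) were pre-incubated 2 h at 37 degrees C, given compound by pin tool, then stimulated with TGF-beta at 500 pg/mL final for 18 h before per-cell GFP fluorescence imaging.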
HepG2 tox: HepG2 cytotoxicity, counter-screen for TGF-b inhibitors; AID 588856; HepG2 CAGA-GFP viability, ATP luminescence, 18 h; actives 0.76% (n = 410,000); Potency, µM (titrated, usually from 46.1 µM), actives largely listed as cytotoxic
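CellTiter-Glo luminescence gave cytotoxicity after 18 hours at 37 degrees C. The cells were HepG2 CAGA-GFP in 1% FBS DMEM, stimulated with 500 pg/mL TGF-beta after compound addition. %Activity was normalised to no-cell wells (complete cell-killing) and DMSO (no toxicity), and curves were fitted and classified.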
IL-1B inflam inh: inflammasome signaling inhibition, IL-1 beta readout; THP-1 LPS/ATP IL-1B secretion, AlphaLISA, 16 h; hits give low values; activity change, % at 57.5 µM; actives 4.7% (n = 360,000); AID 743279; in the data active = activity change below about -50%; inconclusive = mostly about -30% to -49%
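THP-1 cells pretreated 1 hr with compounds (up to 57.5 uM final), then stimulated with LPS (250 ng/mL final) plus ATP (1.25 mM final); secreted IL-1B measured by AlphaLISA after 16 hr, decreased signal indicating inhibition.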
TDP1 block: inhibitors of human tyrosyl-DNA phosphodiesterase TDP1 | recombinant TDP1, AlphaScreen DNA substrate cleavage | Potency, µM (highest dose often 130 µM), usual class: inhibitors | actives 0.28% (n = 350,000) | AID 485290; also: nearly all actives have a fitted effect of over 40% in size
Target sequence (Q9NUW8 whole entry, looked up): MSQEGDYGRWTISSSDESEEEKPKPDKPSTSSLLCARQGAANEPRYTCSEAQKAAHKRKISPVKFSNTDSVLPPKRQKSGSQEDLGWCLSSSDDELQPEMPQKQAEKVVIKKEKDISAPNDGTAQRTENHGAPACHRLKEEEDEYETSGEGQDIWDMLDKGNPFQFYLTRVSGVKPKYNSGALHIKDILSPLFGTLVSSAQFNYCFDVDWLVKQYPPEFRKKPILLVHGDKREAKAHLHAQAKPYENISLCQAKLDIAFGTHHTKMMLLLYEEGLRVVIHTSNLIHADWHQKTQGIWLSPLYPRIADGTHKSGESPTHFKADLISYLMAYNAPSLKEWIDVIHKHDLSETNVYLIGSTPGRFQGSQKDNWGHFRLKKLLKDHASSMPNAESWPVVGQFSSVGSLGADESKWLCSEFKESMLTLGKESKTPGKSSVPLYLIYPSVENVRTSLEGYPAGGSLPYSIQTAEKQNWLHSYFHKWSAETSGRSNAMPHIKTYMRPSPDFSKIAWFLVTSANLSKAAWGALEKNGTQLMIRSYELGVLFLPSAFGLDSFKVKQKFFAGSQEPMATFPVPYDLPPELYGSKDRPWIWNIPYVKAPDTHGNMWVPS
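Steps: enzyme plus compound, 15 min RT; add biotin/phosphotyrosine-FITC oligonucleotide (15 nM final), react 5 min; add donor/acceptor beads (10 ug/ml final), 10 min; read AlphaScreen. Tdp1 at 1 nM final.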
DT40 TDP1 no CPT: qHTS for Inhibitors of human tyrosyl-DNA phosphodiesterase 1 (TDP1): qHTS in cells in absence of CPT; DT40 Tdp1-/- hTDP1 cells, no CPT, ATP luminescence, 48 h; Potency, µM (top dose mostly 46.2 µM), hits mostly inhibitors; actives 15% (n = 420,000); also: nearly all actives have a fitted effect of over 55% in size
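DT40 Tdp1-/-;hTDP1 cells, no CPT (DMSO vehicle only), 400 cells/well; compounds pin-transferred; ≥48 hr, 37 °C; CellTiter-Glo 30 min RT dark, luminescence read.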
A number is an active result; . = inactive; ? = inconclusive; / = no result given; ! = repeats disagree; [ ] = another dose, or the depositor's remark. Unless noted, calls follow the shape of the dose curve; as a rule, active = well fitted curve in the direction sought with a large enough effect; inconclusive = small, poorly fitted or top-dose-only effect, or another doubt; inactive = no such curve, though single readings can be large; an effect the other way counts as inactive or inconclusive.

SMILES	TDP1 cell CPT	TGFb inhibitor	HepG2 tox	IL-1B inflam inh	TDP1 block	DT40 TDP1 no CPT
CCc1ccc(Sc2cc(C(=O)NCc3ccccc3OC)c3ccccc3n2)cc1	21µM	.	.	/	.	18µM
O=[N+]([O-])c1ccc(N=Nc2c(Cl)cc(O)cc2Cl)cc1	4.11µM	1.12µM	3.16µM	?	.	4.61µM
CC(=O)OC(c1nc2ccccc2c(=O)n1C1CC2(OC1=O)c1ccccc1N1C(=O)C(C)(C)N(O)C12)C(C)C (configuration not stated)	16µM	.	.	.	/	21µM
COc1ccccc1N1CCN(CCC(=O)Nc2ccc(F)cc2)CC1	.	.	.	.	/	.
Cc1ccc(N2CC(C(=O)OCc3nnc(-c4ccccc4)o3)CC2=O)cc1 (configuration not stated)	.	.	.	.	/	.
Cc1ccccc1OC1C=CC(C#Cc2ccc(Br)cc2)OC1CO (configuration not stated)	/	/	/	/	.[21 µM]	/
Cc1ccc(S(=O)(=O)NC(=O)C2(C)CCN2C(=O)C2CCCCC2)nc1 (configuration not stated)	?	.	.	.	/	.
COc1ccc(C2=C(C)C(=O)N(Cc3ccc(C(=O)NCc4cccc(C)c4)cc3)S2(=O)=O)cc1	?	.	.	/	.	?
Cc1ccc(S(=O)(=O)N2CCCCC2)cc1NC(=O)CN1CCCC1c1cccs1 (configuration not stated)	.	.	.	.	/	.
COc1ccc(CNC(=O)c2ccc(CS(=O)Cc3ccccc3Cl)o2)cc1 (configuration not stated)	?	.	.	/	.	18.4µM
COc1cc2nc(CCNCc3ccccc3)nc(NC3CCN(C)CC3)c2cc1OC	5.6µM	/	/	/	/	5µM
COc1cc(NS(=O)(=O)c2ccc(C)cc2C)cc(OC)c1OC	6.51µM	.	.	.	.	6.51µM
COc1ccc(NC(=S)NC(NC(=O)c2ccccc2Cl)C(Cl)(Cl)Cl)c([N+](=O)[O-])c1 (configuration not stated)	?	.	.	-87	.	?
Cc1cc(C)c2nc(N3CCN(C(=O)c4cccs4)CC3)sc2c1	.	.	.	-70	/	?
CC(C)N(Cc1nc(-c2ccccc2)no1)C(=O)c1ccc(Cl)cc1	18µM	.	.	.	.	18µM
COc1cc2nc(N3CCN(C)CC3)nc(NC3CCN(C)CC3)c2cc1OC	8.9µM	/	/	/	/	11µM
COc1ccc(-n2cc(CN(C)C3CCOCC3)c(-c3cccc(F)c3)n2)cc1	?	.	.	.	.	18µM
O=C(O)/C=C/C(=O)Nc1ccc(OC(F)(F)Cl)cc1	.	.	.	.	.	.
CC12CCC(=O)N1C(C(=O)Nc1ccc(F)cc1)CS2 (configuration not stated)	.	.	.	.	.	.
CCCCCCSc1cc(-c2nc3cc(C)ccn3c2NC2CCCCC2)ccc1OC	?	?	.	.	.	16.4µM
Cc1cc(C)nc(NS(=O)(=O)c2ccc(NC(=O)COc3ccc(C(C)(C)C)cc3)cc2)n1	?	.	.	/	/	?
CC(C)(C)c1ccccc1NC(=O)CN1C(=O)NC2(CCCCCC2)C1=O	.	.	.	.	.	.
COc1ccccc1NC(=O)C(C)Sc1nnc2ccccn12 (configuration not stated)	.	.	.	.	.	?
Cc1nc(Cc2nnc(SC(C)C(=O)Nc3cccc(C#N)c3)o2)cs1 (configuration not stated)	.	.	.	.	/	.
CCN(Cc1ccccc1)S(=O)(=O)c1cc(C(=O)Nc2cc(Cl)cc(Cl)c2)ccc1F	6.51µM	5.01µM	.	/	.	6.51µM
SMILES	TDP1 cell CPT	TGFb inhibitor	HepG2 tox	IL-1B inflam inh	TDP1 block	DT40 TDP1 no CPT
O=C(CSc1nc(-c2ccc(F)cc2)[nH]c1-c1ccc(F)cc1)Nc1ccc2c(c1)OCCO2	10µM	7.9µM	.	/	.[12.3 µM]	10µM
CCCCCCSc1cc(-c2nc3cnccn3c2NCc2ccccc2)ccc1OC	?	?	.	.	.	?
CCN(CC)C(=O)CC(c1cc(OC)c(OC)c(OC)c1)c1c(OC)cc(OC)c2ccc(=O)oc12 (configuration not stated)	?	.	.	.	.	.
CC1(C(=O)OCC(=O)Nc2ccc3ccccc3c2)CC1(Cl)Cl (configuration not stated)	?	?	.	-97.1	.	?
Cc1ccc(OCC(=O)N2CCc3ccccc3C2)c(C)c1	.	?	.	?	.	?
Oc1csc(Cc2nc(-c3ccccc3F)cs2)n1	?	.	.	.	.	.
COc1ccc(NC(=O)c2cc(-c3cc(F)ccc3OCC3CCCO3)n[nH]2)cc1OC (configuration not stated)	?	.	.	-81	/	21µM
O=C(Nc1c(C(=O)N2CCN(c3ccccn3)CC2)oc2ccccc12)c1ccc([N+](=O)[O-])cc1	23µM	.	.	.	.	?
COc1cc(CN(C(=O)c2ccc(OC(C)C)cc2)c2ccccn2)cc(OC)c1OC	2.3µM	.	.	/	.	4.1µM
Cc1ccc(CNS(=O)(=O)c2ccc3c(c2)C(C)(C)C(=O)N3C)cc1	.	.	.	.	/	.
O=C(CCC1N=C2c3ccccc3N=C(SCC(=O)Nc3ccc(F)cc3)N2C1=O)NCc1ccco1 (configuration not stated)	.	.	.	/	.	?
CC(C)(C)NC(=O)C(c1ccncc1)N(C(=O)Cn1nnc(-c2ccc(F)cc2)n1)c1ccccc1F (configuration not stated)	.	.	.	.	.	.
CC(C)C[C@@H]1CC2=C(C(=O)OC(C)(C)O2)[C@H](c2ccc(Cl)cc2)O1	?	/	/	.	/	18µM
Cc1nc2cc(NC(=O)[C@@H]3C[C@@H](Sc4ccccn4)CN3Cc3ccc(F)cc3F)ccc2s1	.[9.04 µM]	/	/	/	/	.
Cc1ccc(-c2noc(CSc3nnc(Cc4cccs4)n3-c3ccccc3)n2)cc1	21µM	?	.	.	.	21µM
NCCc1nnc(SCc2ccc(Cl)cc2)o1	.	.	.	/	.	.
Nc1nc(-c2ccc(Cl)c(Cl)c2)c(-c2ccncc2)s1	/	/	/	/	.	/
COC(=O)c1cc(C(=O)OCC(=O)NC2CCCC2)cc([N+](=O)[O-])c1	.	.	.	.	/	.
Cc1cc(C)cc(NC(=O)CN2C(=O)CCc3cc(S(=O)(=O)N4CCCCC4)ccc32)c1	16µM	?	.	/	.	?
O=C(c1ccc2c(c1)N(Cc1cccc(Cl)c1)C(=O)c1ccccc1S2(=O)=O)N1CCN(c2cccc(C(F)(F)F)c2)CC1	.	.	.	/	.	?
